From PubChem BioAssay
For some assays here: Entries with a potency or affinity are not part of this list. Activity calls are given as the source filed them. Unless noted, how the calls were made is not given here.

Key:
[1] = antimalarial activity against Dd2 strain (AID 2302;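 active means growth inhibition above 50% at the single 2 µM test dose, taken to imply half-maximal potency below 2 µM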;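 further: 0% = DMSO untreated growth and 100% = chloroquine plus artemisinin killed control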); conditions: P. falciparum Dd2 in RBCs, LDH growth readout, 72 h; at 2 µM; active compounds read high
[2] = HepG2 cytotoxicity, primary screen, cytotoxicity control for P. falciparum antimalarial project, cell-based, ATP luminescence (AID 2303;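 active means inhibition above 50%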;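 further: 0% = DMSO wells and 100% = digitonin-killed cells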); conditions: HepG2 viability, 24-48 h, at 10 µM, active compounds read high
[3] = biological target: L-lactate dehydrogenase (Plasmodium falciparum (isolate CDC / Honduras)) (UniProt Q27743); assay: PfLDH activity inhibition – cell lysate, 3D7 strain, counter-screen for P. falciparum growth inhibition project (AID 2304);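 further: 0% = vehicle and 100% = reference inhibitor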; conditions: P. falciparum 3D7 crude extract, LDH APAD/NBT absorbance; at 2 µM; active compounds read high
L-lactate dehydrogenase (Plasmodium falciparum (isolate CDC / Honduras)), sequence (Q27743 whole entry, looked up): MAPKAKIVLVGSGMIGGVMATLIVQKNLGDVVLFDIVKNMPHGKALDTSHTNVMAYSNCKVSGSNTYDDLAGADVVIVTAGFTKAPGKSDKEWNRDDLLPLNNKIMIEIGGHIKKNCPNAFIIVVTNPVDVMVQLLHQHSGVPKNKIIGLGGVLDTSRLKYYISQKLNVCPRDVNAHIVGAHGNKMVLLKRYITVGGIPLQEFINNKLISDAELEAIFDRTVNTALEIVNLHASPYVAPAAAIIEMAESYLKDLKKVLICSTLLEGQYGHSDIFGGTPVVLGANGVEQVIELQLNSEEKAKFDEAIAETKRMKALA

[4] = inhibition of 3D7 malaria parasite growth – strain 3D7 (AID 2306);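 further: 0% = DMSO wells and 100% = chloroquine plus artemisinin control wells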; conditions: P. falciparum 3D7 erythrocytic growth, LDH absorbance, 72 h; at 2 µM; active compounds read high
[5] = biological target: Calcium-dependent protein kinase 1 (Plasmodium falciparum (isolate 3D7)) (UniProt P62344); assay: PfCDPK1 kinase inhibitors, biochemical, TCAMS library (AID 1159585; cut-off not given, nearly all actives have IC50 up to about 0.98 µM;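 further: inhibitors leave more ATP so luminescence rises with inhibition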); conditions: recombinant PfCDPK1, Kinase-Glo ATP depletion luminescence
Calcium-dependent protein kinase 1 (Plasmodium falciparum (isolate 3D7)), sequence (P62344 whole entry, looked up): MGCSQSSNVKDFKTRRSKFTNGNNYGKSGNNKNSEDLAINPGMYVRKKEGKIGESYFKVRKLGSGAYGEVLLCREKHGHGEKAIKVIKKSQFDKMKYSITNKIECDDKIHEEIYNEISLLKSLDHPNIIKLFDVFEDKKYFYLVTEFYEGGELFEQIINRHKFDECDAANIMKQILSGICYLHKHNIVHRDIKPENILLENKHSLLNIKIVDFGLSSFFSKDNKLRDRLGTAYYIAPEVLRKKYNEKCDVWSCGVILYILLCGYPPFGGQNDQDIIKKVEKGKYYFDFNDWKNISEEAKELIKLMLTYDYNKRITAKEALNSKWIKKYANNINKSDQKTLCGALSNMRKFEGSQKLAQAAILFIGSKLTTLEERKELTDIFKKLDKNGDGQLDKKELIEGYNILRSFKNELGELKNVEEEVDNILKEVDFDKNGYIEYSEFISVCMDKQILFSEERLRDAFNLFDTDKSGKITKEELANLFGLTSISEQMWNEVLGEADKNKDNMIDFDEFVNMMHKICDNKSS

[6] = biological target: Plasmodium falciparum protein kinase 6 (PK6, PF3D7_1337100) (UniProt Q8IDW1); assay: PfPK6 kinase inhibitors, biochemical, TCAMS library (AID 1159586); conditions: recombinant PfPK6, Kinase-Glo ATP depletion luminescence
Plasmodium falciparum protein kinase 6 (PK6, PF3D7_1337100), sequence (Q8IDW1 1-305): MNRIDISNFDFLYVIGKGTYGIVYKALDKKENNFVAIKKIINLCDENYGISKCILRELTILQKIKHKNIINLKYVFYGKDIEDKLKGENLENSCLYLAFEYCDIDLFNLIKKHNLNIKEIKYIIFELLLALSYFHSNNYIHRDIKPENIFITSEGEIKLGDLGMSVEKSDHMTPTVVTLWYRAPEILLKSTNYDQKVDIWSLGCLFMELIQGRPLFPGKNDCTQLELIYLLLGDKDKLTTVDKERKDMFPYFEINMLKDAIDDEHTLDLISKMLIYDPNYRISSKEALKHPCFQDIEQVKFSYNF

[7] = biological target: Protein kinase 7 (PK7), Plasmodium falciparum 3D7 (PF3D7_0213400) (UniProt Q7YTF7); assay: inhibition of Plasmodium PK7 catalytic activity – biochemical, TCAMS antimalarial set, Kinase-Glo luminescence (AID 1159587); conditions: recombinant PfPK7, Kinase-Glo ATP depletion luminescence
Protein kinase 7 (PK7), Plasmodium falciparum 3D7 (PF3D7_0213400), sequence (Q7YTF7 1-343): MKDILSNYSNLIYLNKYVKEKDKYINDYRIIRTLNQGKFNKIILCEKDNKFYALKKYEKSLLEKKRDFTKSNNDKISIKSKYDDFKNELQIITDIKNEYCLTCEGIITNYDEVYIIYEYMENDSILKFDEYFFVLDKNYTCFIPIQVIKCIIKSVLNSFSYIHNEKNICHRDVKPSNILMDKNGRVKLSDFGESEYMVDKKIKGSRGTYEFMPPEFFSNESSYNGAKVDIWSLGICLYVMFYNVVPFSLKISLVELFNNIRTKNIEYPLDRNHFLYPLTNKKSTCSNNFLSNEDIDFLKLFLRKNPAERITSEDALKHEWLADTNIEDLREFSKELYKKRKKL

[8] = biological target: Calcium-dependent protein kinase 4 (Plasmodium falciparum (isolate 3D7)) (UniProt Q8IBS5); assay: PfCDPK4 kinase inhibitors, biochemical, TCAMS library (AID 1159588; cut-off not given, nearly all actives have IC50 up to about 0.91 µM); conditions: recombinant PfCDPK4, Kinase-Glo ATP depletion luminescence
Calcium-dependent protein kinase 4 (Plasmodium falciparum (isolate 3D7)), sequence (Q8IBS5 whole entry, looked up): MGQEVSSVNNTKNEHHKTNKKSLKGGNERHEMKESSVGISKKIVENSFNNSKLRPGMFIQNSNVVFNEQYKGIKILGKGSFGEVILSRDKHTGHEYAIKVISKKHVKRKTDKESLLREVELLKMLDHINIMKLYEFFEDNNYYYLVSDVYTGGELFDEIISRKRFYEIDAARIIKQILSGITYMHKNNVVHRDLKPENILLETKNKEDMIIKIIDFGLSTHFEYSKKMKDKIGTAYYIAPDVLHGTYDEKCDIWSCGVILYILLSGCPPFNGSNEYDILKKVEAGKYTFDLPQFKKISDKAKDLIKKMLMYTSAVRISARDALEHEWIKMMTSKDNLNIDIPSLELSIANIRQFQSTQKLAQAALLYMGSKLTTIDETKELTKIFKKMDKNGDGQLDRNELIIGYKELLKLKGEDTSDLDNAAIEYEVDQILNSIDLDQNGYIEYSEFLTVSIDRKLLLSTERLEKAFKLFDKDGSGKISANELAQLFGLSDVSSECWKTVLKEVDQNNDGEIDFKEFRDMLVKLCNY

COc1cccc2c(NN=Cc3cccc(Cl)c3)cc(C)nc12
inactive: inhibition [2] 3% | inhibition [3] 2% | outcome [5] | outcome [6] | outcome [7] | outcome [8]
active: growth inhibition [1] 75% | growth inhibition [4] 101%

CC(C)N=C(N)NN=Cc1ccc(Cl)c(Cl)c1
inactive: growth inhibition [1] 12% | inhibition [2] -8% | inhibition [3] -2% | outcome [5] | outcome [6] | outcome [7] | outcome [8]
active: growth inhibition [4] 101%

Cc1cnc2ccc(NS(=O)(=O)c3ccc4c(Cl)cccc4c3)cc2c1N1CCNCC1
inactive: growth inhibition [1] 3% | inhibition [2] 24% | inhibition [3] 1% | outcome [5] | outcome [6] | outcome [7] | outcome [8]
active: growth inhibition [4] 101%

CN(C)CCCNc1c2ccccc2nc2ccccc12
active: growth inhibition [4] 91%
inactive: growth inhibition [1] 4% | inhibition [2] 31% | inhibition [3] -3% | outcome [5] | outcome [6] | outcome [7] | outcome [8]

Cc1cc(NN=Cc2cccc(Cl)c2)c2cc(F)ccc2n1
inactive: inhibition [2] 1% | inhibition [3] -5% | outcome [5] | outcome [6] | outcome [7] | outcome [8]
active: growth inhibition [1] 100% | growth inhibition [4] 101%

CCC[C@@H]([C@@H](CC1CCC(C)CC1)C(=O)N[C@@H](CCCCNC(=O)c1ccccn1)C(=O)Nc1nccs1)N(O)C=O (stereo not given in full)
inactive: inhibition [2] 25% | inhibition [3] -1% | outcome [5] | outcome [6] | outcome [7] | outcome [8]
active: growth inhibition [1] 79% | growth inhibition [4] 101%

CC(C)(C)c1cc(NC2CC2)nc(-c2ccccn2)n1
inactive: inhibition [2] 7% | inhibition [3] -7% | outcome [5] | outcome [6] | outcome [7] | outcome [8]
active: growth inhibition [1] 79% | growth inhibition [4] 94%

CC(=O)Nc1ncc(C(=O)Nc2cccc(-c3ccc(-c4nc5ccc(C(F)(F)F)cc5[nH]4)s3)c2)s1
inactive: inhibition [3] 5% | outcome [5] | outcome [6] | outcome [7] | outcome [8]
active: growth inhibition [1] 99% | inhibition [2] 90% | growth inhibition [4] 101%

NC(=O)c1ccc(NC(=O)CN(Cc2ccc(Cl)cc2)S(=O)(=O)c2ccccc2)cc1
active: growth inhibition [1] 75% | growth inhibition [4] 90%
inactive: inhibition [2] 2% | inhibition [3] 6% | outcome [5] | outcome [6] | outcome [7] | outcome [8]

CCN(CCCN1CCCCC1)c1cc(C)nc(Nc2ccc(OC)cc2)n1
active: growth inhibition [4] 100%
inactive: growth inhibition [1] 24% | inhibition [2] 23% | inhibition [3] -6% | outcome [5] | outcome [6] | outcome [7] | outcome [8]

COc1ccc2nccc([C@@H](O)CN3CCC(NC(=O)C(=Cc4ccc(C#N)cc4)c4ccc(-c5ccccc5)cc4)CC3)c2c1
active: growth inhibition [1] 84% | growth inhibition [4] 101%
inactive: inhibition [2] 5% | inhibition [3] -5% | outcome [5] | outcome [6] | outcome [7] | outcome [8]

Cc1c(S(=O)(=O)Nc2cccc(CCN3CCCCC3CCN3CCCC3)c2)sc2ccc(Cl)cc12 (stereo not given)
inactive: growth inhibition [1] 10% | inhibition [2] 22% | inhibition [3] 0% | outcome [5] | outcome [6] | outcome [7] | outcome [8]
active: growth inhibition [4] 93%

CN(C)CCNC(=O)c1cccc(-c2cnc3ccc(NCc4ccc(Cl)c(Cl)c4)nn23)c1
inactive: inhibition [2] 31% | inhibition [3] -2% | outcome [5] | outcome [6] | outcome [7] | outcome [8]
active: growth inhibition [1] 53% | growth inhibition [4] 100%

COc1ccc(-c2nonc2NC(=O)c2cccc(Cl)c2)cc1OC
active: growth inhibition [1] 63% | growth inhibition [4] 98%
inactive: inhibition [2] 41% | inhibition [3] 4% | outcome [5] | outcome [6] | outcome [7] | outcome [8]

O=c1cc(NCCCNCc2cccc(C(F)(F)F)c2Cl)[nH]c2ccccc12
active: growth inhibition [4] 94%
inactive: growth inhibition [1] 24% | inhibition [2] 0% | inhibition [3] -2% | outcome [5] | outcome [6] | outcome [7] | outcome [8]

CCCCCCNC(=O)C1Cc2c([nH]c3cc(Cl)ccc23)C2(CCN(Cc3ccccc3)CC2)N1 (stereo not given)
active: growth inhibition [1] 56% | growth inhibition [4] 90%
inactive: inhibition [2] 21% | inhibition [3] 2% | outcome [5] | outcome [6] | outcome [7] | outcome [8]

Cn1ncc2c3c(CCN4CCC(NCc5cc6c(cn5)OCC6)CC4)c(Cl)cnc3ccc21
active: growth inhibition [4] 94%
inactive: growth inhibition [1] 0% | inhibition [2] 4% | inhibition [3] 2% | outcome [5] | outcome [6] | outcome [7] | outcome [8]

c1ccc(-c2nc(Nc3nc4ccccc4[nH]3)[nH]c2-c2ccccc2)cc1
active: growth inhibition [1] 61% | growth inhibition [4] 96%
inactive: inhibition [2] 14% | inhibition [3] -5% | outcome [5] | outcome [6] | outcome [7] | outcome [8]

O=C(NC1CC1)c1ccc(N2CCOc3ccc(Cl)cc32)s1
active: growth inhibition [1] 73% | growth inhibition [4] 94%
inactive: inhibition [2] 8% | inhibition [3] 5% | outcome [5] | outcome [6] | outcome [7] | outcome [8]

Cc1noc(C)c1-c1ccc2c(Nc3ccc(Cl)cc3)c(C(N)=O)cnc2c1
inactive: inhibition [2] 9% | inhibition [3] 7% | outcome [5] | outcome [6] | outcome [7] | outcome [8]
active: growth inhibition [1] 67% | growth inhibition [4] 94%

Cc1cnc(NCCc2ccc(F)cc2)nc1N[C@@H](CC(C)C)C(=O)Nc1ccccc1
inactive: growth inhibition [1] 29% | inhibition [2] 19% | inhibition [3] -1% | outcome [5] | outcome [6] | outcome [7] | outcome [8]
active: growth inhibition [4] 87%

Cn1nc(C(F)(F)F)cc1-c1ccc(C(=O)Nc2ccc3c(c2)CNCC3(C)C)s1
inactive: growth inhibition [1] 36% | inhibition [2] 10% | inhibition [3] -1% | outcome [5] | outcome [6] | outcome [7] | outcome [8]
active: growth inhibition [4] 88%

Nc1cccc(CNCc2ccc(-c3ccc(-c4nc5ccccc5[nH]4)s3)cc2)c1
active: growth inhibition [1] 93% | growth inhibition [4] 100%
inactive: inhibition [2] 12% | inhibition [3] 4% | outcome [5] | outcome [6] | outcome [7] | outcome [8]

Cc1ncccc1C(=O)Nc1cccc(-c2cccc(-c3nc4ccc(C(F)(F)F)cc4[nH]3)c2)c1
active: growth inhibition [4] 96%
inactive: growth inhibition [1] 30% | inhibition [2] 34% | inhibition [3] 1% | outcome [5] | outcome [6] | outcome [7] | outcome [8]

CC1CN(Cc2ccc(-c3ccc(-c4nc5ccccc5[nH]4)cc3)cc2)CC(C)O1 (stereo not given)
active: growth inhibition [1] 96% | growth inhibition [4] 98%
inactive: inhibition [2] 48% | inhibition [3] 3% | outcome [5] | outcome [6] | outcome [7] | outcome [8]

C[C@H](NC(=O)c1c(CN2CCC(N3CCCCC3)CC2)c(-c2ccccc2)nc2cc(O)ccc12)C1CCCCC1
active: growth inhibition [1] 72% | inhibition [2] 77% | growth inhibition [4] 99%
inactive: inhibition [3] 0% | outcome [5] | outcome [6] | outcome [7] | outcome [8]

O=C(Nc1ccc2ccccc2n1)c1ccccc1-c1ccccc1
inactive: inhibition [2] 14% | inhibition [3] 0% | outcome [5] | outcome [6] | outcome [7] | outcome [8]
active: growth inhibition [1] 83% | growth inhibition [4] 90%

O=S(=O)(c1ccccc1OC(F)(F)F)C1C[C@H]2CC[C@@H](C1)N2S(=O)(=O)c1cccc(C(F)(F)F)c1 (stereo not given in full)
inactive: inhibition [2] 5% | inhibition [3] 2% | outcome [5] | outcome [6] | outcome [7] | outcome [8]
active: growth inhibition [1] 99% | growth inhibition [4] 99%

O=C(Nc1ccc(C(F)(F)F)cc1)c1ccc(S(=O)(=O)NC2CCN(Cc3ccccc3)C2)cc1 (stereo not given)
inactive: growth inhibition [1] 5% | inhibition [2] 42% | inhibition [3] 5% | outcome [5] | outcome [6] | outcome [7] | outcome [8]
active: growth inhibition [4] 101%

COc1ccc2c(NN=Cc3ccccc3[N+](=O)[O-])cc(C)nc2c1
active: growth inhibition [1] 100% | growth inhibition [4] 101%
inactive: inhibition [2] 14% | inhibition [3] -4% | outcome [5] | outcome [6] | outcome [7] | outcome [8]

O=C1OC(c2ccccc2)(c2ccccn2)CN1C1CCN(Cc2cccn2-c2ccc(Cl)cc2)CC1 (stereo not given)
active: growth inhibition [1] 98% | growth inhibition [4] 99%
inactive: inhibition [2] 21% | inhibition [3] -5% | outcome [5] | outcome [6] | outcome [7] | outcome [8]

FC(F)(F)c1ccc2nc(-c3ccc(-c4ccc(CNCCN5CCNCC5)cc4)s3)[nH]c2c1
inactive: inhibition [2] 17% | inhibition [3] -2% | outcome [5] | outcome [6] | outcome [7] | outcome [8]
active: growth inhibition [1] 79% | growth inhibition [4] 94%

Cc1cc(N[C@@H](CC(C)C)C(=O)NC2CCCC2)nc(NCc2ccccc2C)n1
inactive: growth inhibition [1] 44% | inhibition [2] 2% | inhibition [3] -3% | outcome [5] | outcome [6] | outcome [7] | outcome [8]
active: growth inhibition [4] 98%

CCCCCCn1c(Sc2ccc(C#N)c([N+](=O)[O-])c2)nnc1-c1cc(OC)cc(OC)c1
inactive: growth inhibition [1] 41% | inhibition [2] 35% | inhibition [3] -5% | outcome [5] | outcome [6] | outcome [7] | outcome [8]
active: growth inhibition [4] 95%

COc1ccc2nccc([C@@H](O)CN3CCC(NCc4ccc5nc[nH]c(=O)c5c4)CC3)c2c1
inactive: growth inhibition [1] 4% | inhibition [2] 12% | inhibition [3] -13% | outcome [5] | outcome [6] | outcome [7] | outcome [8]
active: growth inhibition [4] 99%

COc1ccc2ncc(F)c(CCN3CCC4(CC3)COC(c3cc5c(cn3)OCCO5)=N4)c2n1
active: growth inhibition [1] 83% | inhibition [2] 79% | growth inhibition [4] 89%
inactive: inhibition [3] 5% | outcome [5] | outcome [6] | outcome [7] | outcome [8]

CC(=O)Nc1ccc(NC(=O)c2cc(-c3cc(Cl)ccc3O)n[nH]2)cc1
active: growth inhibition [1] 100% | growth inhibition [4] 100%
inactive: inhibition [2] 1% | inhibition [3] -2% | outcome [5] | outcome [6] | outcome [7] | outcome [8]

COc1cc(NCCCNC(=O)c2ccc(Cl)c(Cl)c2)nc2ccccc12
active: growth inhibition [1] 101% | growth inhibition [4] 99%
inactive: inhibition [2] 48% | inhibition [3] 5% | outcome [5] | outcome [6] | outcome [7] | outcome [8]

COc1ccccc1CNc1ccnc(NCCc2cccc(C(F)(F)F)c2)n1
inactive: inhibition [2] 39% | inhibition [3] -4% | outcome [5] | outcome [6] | outcome [7] | outcome [8]
active: growth inhibition [1] 68% | growth inhibition [4] 93%

O=C(Nc1ccc(C(=O)N2CCN(CCN3CCN(c4cccc(C(F)(F)F)c4)CC3)CC2)cc1)c1ccc(OC(F)(F)F)cc1
inactive: growth inhibition [1] 25% | inhibition [2] 38% | inhibition [3] 7% | outcome [5] | outcome [6] | outcome [7] | outcome [8]
active: growth inhibition [4] 95%
